# According to the supplement of paper PMC8728848:
# About 410 targets per protein were measured; listed, in parts, are those with the strongest signals and a random draw of the rest.
# B1: Clec12b (Mus musculus), Q149M0 (protein)
# chain: MSDEVTYATLMLQDSARVRGNQDGNNLRKEGHPAQSSLWRGAALSLMTLCLVLVTGLVTLATMFLQVSNDINSDSEKLSQLQKSIHPQQDNLSESLNSSRKSLTEESLQSQISALLERQEQMATKLCKEFLIHASDHKCNPCPKTWQWYGNSCYYFSINEEKSWSDSRKDCIDKNATLVKIDSTEERDLLQSQLSLTFSFFWLGLSWNSSGRNWLWEDGSFPPPTLFSDKELASFNGSRDCAYFERGNIYASRCSAEIPWICEKTASLVKTEDLD
# Experiments:
# Test in all cases: glycan array binding signal (z-score within array); higher = stronger binding
# Conditions in all cases: glycan notation: IUPAC condensed, linker removed
# Gal(b1-6)Gal = target: Gal(b1-6)Gal
# Method in brief: (§1)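 The Consortium for Functional Glycomics database supplied 3228 glycan arrays, of which those lacking an available protein sequence were dropped. The binding signal, a within-array Z-score, was averaged across arrays of the same protein sequence and across linkers. Negative scores can be read as non-binding.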
# Gal6S(b1-4)Glc6S = target: Gal6S(b1-4)Glc6S
# Method in brief: as §1
# GalNAc(b1-3)GalNAc = target: GalNAc(b1-3)GalNAc
# Method in brief: as §1
# GalNAc(b1-4)GlcNAc = target: GalNAc(b1-4)GlcNAc
# Method in brief: as §1
# GalNAc(b1-6)GalNAc = target: GalNAc(b1-6)GalNAc
# Method in brief: as §1
# GalNAc3S(b1-4)GlcNAc = target: GalNAc3S(b1-4)GlcNAc
# Method in brief: as §1
# Glc(b1-6)Glc = target: Glc(b1-6)Glc
# Method in brief: as §1
# GlcA(b1-3)GlcNAc = target: GlcA(b1-3)GlcNAc
# Method in brief: as §1
# GlcNAc(b1-3)Gal = target: GlcNAc(b1-3)Gal
# Method in brief: as §1
# GlcNAc(b1-3)Gal(b1-4)Glc = target: GlcNAc(b1-3)Gal(b1-4)Glc
# Method in brief: as §1
# [1] = target: GlcNAc(b1-3)Gal(b1-4)GlcNAc(b1-3)Gal(b1-4)GlcNAc(b1-2)Man(a1-3)[GlcNAc(b1-3)Gal(b1-4)GlcNAc(b1-3)Gal(b1-4)GlcNAc(b1-2)Man(a1-6)]Man(b1-4)GlcNAc(b1-4)GlcNAc
# Method in brief: as §1
# [2] = target: GlcNAc(b1-3)[GlcNAc(b1-4)][GlcNAc(b1-6)]GlcNAc
# Method in brief: as §1
# [3] = target: Man(a1-2)Man(a1-6)[Man(a1-3)]Man(a1-6)[Man(a1-2)Man(a1-2)Man(a1-3)]Man
# Method in brief: as §1
# [4] = target: Man(a1-2)Man(a1-6)[Man(a1-3)]Man(a1-6)[Man(a1-2)Man(a1-2)Man(a1-3)]Man(b1-4)GlcNAc(b1-4)GlcNAc
# Method in brief: as §1
# Neu5Ac(a2-3)Gal = target: Neu5Ac(a2-3)Gal
# Method in brief: as §1
# [5] = target: Neu5Ac(a2-3)Gal(b1-3)GalNAc(b1-3)Gal(a1-4)Gal(b1-4)Glc
# Method in brief: as §1
# [6] = target: Neu5Ac(a2-3)Gal(b1-3)GlcNAc(b1-2)Man(a1-3)[GlcNAc(b1-4)][Neu5Ac(a2-3)Gal(b1-3)GlcNAc(b1-2)Man(a1-6)]Man(b1-4)GlcNAc(b1-4)GlcNAc
# Method in brief: as §1
# [7] = target: Neu5Ac(a2-3)Gal(b1-4)GlcNAc(b1-2)Man(a1-3)[Neu5Ac(a2-3)Gal(b1-4)GlcNAc(b1-2)Man(a1-6)]Man(b1-4)GlcNAc(b1-4)GlcNAc
# Method in brief: as §1
# [8] = target: Neu5Ac(a2-3)Gal(b1-4)GlcNAc(b1-2)Man(a1-3)[Neu5Ac(a2-3)Gal(b1-4)GlcNAc(b1-2)Man(a1-6)]Man(b1-4)GlcNAc(b1-4)[Fuc(a1-6)]GlcNAc
# Method in brief: as §1
# [9] = target: Neu5Ac(a2-3)Gal(b1-4)GlcNAc(b1-3)Gal(b1-4)GlcNAc(b1-3)[Neu5Ac(a2-3)Gal(b1-4)GlcNAc(b1-3)Gal(b1-4)GlcNAc(b1-6)]GalNAc
# Method in brief: as §1
# [10] = target: Neu5Ac(a2-3)Gal(b1-4)GlcNAc(b1-3)Gal(b1-4)GlcNAc(b1-6)[Gal(b1-3)]GalNAc
# Method in brief: as §1
# [11] = target: Neu5Ac(a2-3)Gal(b1-4)[Fuc(a1-3)]GlcNAc(b1-6)[Gal(b1-3)]GalNAc
# Method in brief: as §1
# [12] = target: Neu5Ac(a2-3)Gal6S(b1-4)GlcNAc
# Method in brief: as §1
# [13] = target: Neu5Ac(a2-3)[GalNAc(b1-4)]Gal(b1-4)GlcNAc
# Method in brief: as §1
# [14] = target: Neu5Ac(a2-6)Gal(b1-4)GlcNAc(b1-2)Man(a1-3)[GlcNAc(b1-2)Man(a1-6)]Man(b1-4)GlcNAc(b1-4)GlcNAc
# Method in brief: as §1
# [15] = target: Neu5Ac(a2-6)Gal(b1-4)GlcNAc(b1-3)Gal(b1-4)GlcNAc(b1-3)Gal(b1-4)GlcNAc
# Method in brief: as §1
# [16] = target: Neu5Ac(a2-6)Gal(b1-4)GlcNAc(b1-3)Gal(b1-4)GlcNAc(b1-3)[Neu5Ac(a2-6)Gal(b1-4)GlcNAc(b1-3)Gal(b1-4)GlcNAc(b1-6)]GalNAc
# Method in brief: as §1
# [17] = target: Neu5Ac(a2-6)Gal(b1-4)GlcNAc6S
# Method in brief: as §1
# [18] = target: Neu5Ac(a2-6)GalNAc(b1-4)GlcNAc
# Method in brief: as §1
# [19] = target: Neu5Ac(a2-6)GalNAc(b1-4)GlcNAc6S
# Method in brief: as §1
# [20] = target: Neu5Ac(a2-8)Neu5Gc(a2-3)Gal(b1-4)GlcNAc
# Method in brief: as §1
binder,measurement,setting,value
B1,glycan array binding signal (z-score),Gal(b1-6)Gal,-0.5
same,glycan array binding signal (z-score),Gal6S(b1-4)Glc6S,1.24
same,glycan array binding signal (z-score),GalNAc(b1-3)GalNAc,-0.125
same,glycan array binding signal (z-score),GalNAc(b1-4)GlcNAc,0.301
same,glycan array binding signal (z-score),GalNAc(b1-6)GalNAc,1.14
same,glycan array binding signal (z-score),GalNAc3S(b1-4)GlcNAc,-0.691
same,glycan array binding signal (z-score),Glc(b1-6)Glc,-0.441
same,glycan array binding signal (z-score),GlcA(b1-3)GlcNAc,-0.05
same,glycan array binding signal (z-score),GlcNAc(b1-3)Gal,-0.39
same,glycan array binding signal (z-score),GlcNAc(b1-3)Gal(b1-4)Glc,2.54
same,glycan array binding signal (z-score),[1],-0.27
same,glycan array binding signal (z-score),[2],-0.245
same,glycan array binding signal (z-score),[3],-0.526
same,glycan array binding signal (z-score),[4],-0.428
same,glycan array binding signal (z-score),Neu5Ac(a2-3)Gal,-0.719
same,glycan array binding signal (z-score),[5],-0.593
same,glycan array binding signal (z-score),[6],-0.101
same,glycan array binding signal (z-score),[7],-0.716
same,glycan array binding signal (z-score),[8],11.9
same,glycan array binding signal (z-score),[9],-0.513
same,glycan array binding signal (z-score),[10],-0.721
same,glycan array binding signal (z-score),[11],2.54
same,glycan array binding signal (z-score),[12],-0.451
same,glycan array binding signal (z-score),[13],-0.538
same,glycan array binding signal (z-score),[14],-0.701
same,glycan array binding signal (z-score),[15],-0.719
same,glycan array binding signal (z-score),[16],-0.419
same,glycan array binding signal (z-score),[17],0.459
same,glycan array binding signal (z-score),[18],-0.692
same,glycan array binding signal (z-score),[19],-0.524
same,glycan array binding signal (z-score),[20],-0.719
